Experimental findings from PubChem BioAssay (NCATS) are described below.

Inconclusive results are not listed. Active and inactive are the calls of the source. Unless noted, calls follow the shape of the dose curve; as a rule, active = well fitted curve in the direction sought with a large enough effect; inconclusive = small, poorly fitted or top-dose-only effect, or another doubt; inactive = no such curve, though single readings can be large; an effect the other way counts as inactive or inconclusive.

Test [1] deals with Estrogen receptor (Homo sapiens) (UniProt P03372). In words: qHTS assay for small molecule antagonists of estrogen receptor alpha signaling (AID 588513; active = well fitted curve in the direction sought with a large enough effect in the signal ratio, with a control signal flat, not every such curve was filed as active; the % refers to the signal ratio; also: % is scaled to controls: 0 for no effect and ±100 for the full control effect). In outline: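 Fluorescence from CCF4 substrate after 2 h at room temperature gave reporter activity; cells had been exposed to compound and 0.5nM 17-beta-estradiol for 18 h at 37 C. Hill-equation fitting yielded IC50 and maximal response.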
Sequence of Estrogen receptor (Homo sapiens) (P03372 whole entry, looked up): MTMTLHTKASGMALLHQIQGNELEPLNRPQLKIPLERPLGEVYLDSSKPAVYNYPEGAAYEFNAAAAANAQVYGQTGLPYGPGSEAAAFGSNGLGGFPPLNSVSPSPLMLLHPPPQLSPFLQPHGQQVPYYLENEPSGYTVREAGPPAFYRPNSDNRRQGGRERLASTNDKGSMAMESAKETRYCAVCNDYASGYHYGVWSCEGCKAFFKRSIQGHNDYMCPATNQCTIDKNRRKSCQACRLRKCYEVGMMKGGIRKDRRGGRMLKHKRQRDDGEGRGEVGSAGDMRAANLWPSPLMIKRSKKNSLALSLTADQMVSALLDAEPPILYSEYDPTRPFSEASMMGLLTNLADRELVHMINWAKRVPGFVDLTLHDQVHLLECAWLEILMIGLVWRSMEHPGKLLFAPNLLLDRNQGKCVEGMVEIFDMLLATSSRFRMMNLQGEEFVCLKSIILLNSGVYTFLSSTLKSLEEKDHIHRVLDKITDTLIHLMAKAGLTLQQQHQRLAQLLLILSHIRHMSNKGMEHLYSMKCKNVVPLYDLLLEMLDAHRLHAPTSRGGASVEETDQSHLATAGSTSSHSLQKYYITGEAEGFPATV

The target is the same in test [2]. Description: qHTS assay for small molecule agonists of estrogen receptor alpha signaling (AID 588514; calls by dose curve;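 also: 0% = vehicle only and 100% = reference agonist; nearly all actives have a fitted effect of over 70% in size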). In outline: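 ER-alpha-UAS-bla GripTite HEK293 cells, 5000/well in 2% charcoal/dextran-stripped FBS medium, treated with compound titrations 18 h at 37 C. CCF4 beta-lactamase read by fluorescence after 2 h RT; normalised to 20 nM 17-beta-estradiol (100%) and DMSO (0%), Hill fit for EC50 and efficacy.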

Test [3] deals with Glucocorticoid receptor (Homo sapiens) (UniProt P04150). In words: qHTS assay for small molecule agonists of glucocorticoid receptor signaling (AID 588532; active = well fitted curve in the direction sought with a large enough effect in the signal ratio, with a control signal flat; the % refers to the signal ratio;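 also: 100% = dexamethasone at 0.1 µM and 0% = DMSO only wells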). The following applies: HeLa MMTV-bla, beta-lactamase ratio, agonist, 18 h; stronger effect = higher value; percent of dexamethasone control, DMSO zero. In a few lines: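 Agonist-mode qHTS: GRE-driven beta-lactamase in HeLa cells exposed 18 h to titrated compounds (up to 92 uM), then CCF4 ratio read after 2 h at RT; Hill-fitted EC50, efficacy relative to 0.1 uM dexamethasone.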
Sequence of Glucocorticoid receptor (Homo sapiens) (P04150 whole entry, looked up): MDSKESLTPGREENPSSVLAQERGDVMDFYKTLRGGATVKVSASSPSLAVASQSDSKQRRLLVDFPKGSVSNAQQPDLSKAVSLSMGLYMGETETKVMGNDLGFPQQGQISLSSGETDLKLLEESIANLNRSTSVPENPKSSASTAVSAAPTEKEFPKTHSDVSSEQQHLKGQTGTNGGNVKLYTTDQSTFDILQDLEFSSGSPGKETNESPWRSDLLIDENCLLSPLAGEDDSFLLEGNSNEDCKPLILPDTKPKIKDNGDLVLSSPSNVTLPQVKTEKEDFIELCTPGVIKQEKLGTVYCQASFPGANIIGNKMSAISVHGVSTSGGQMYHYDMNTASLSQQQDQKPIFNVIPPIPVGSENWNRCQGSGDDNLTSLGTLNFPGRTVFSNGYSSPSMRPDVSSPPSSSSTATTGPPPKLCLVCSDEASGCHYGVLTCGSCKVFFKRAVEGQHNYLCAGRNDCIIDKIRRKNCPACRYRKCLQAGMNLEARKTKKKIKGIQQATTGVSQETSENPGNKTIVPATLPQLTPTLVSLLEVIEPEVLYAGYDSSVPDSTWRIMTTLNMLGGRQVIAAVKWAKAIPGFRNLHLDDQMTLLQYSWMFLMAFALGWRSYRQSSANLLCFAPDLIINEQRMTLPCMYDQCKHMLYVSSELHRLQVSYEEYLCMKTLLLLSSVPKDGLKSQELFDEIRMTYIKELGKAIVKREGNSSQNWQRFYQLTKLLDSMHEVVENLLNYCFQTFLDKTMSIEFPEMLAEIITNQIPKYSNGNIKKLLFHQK
For orientation: Quantitative high-throughput screening tests each substance at several concentrations.

A short description of test [4]: qHTS assay for small molecule agonists of retinoid X receptor alpha signaling (AID 588544). As to conditions: HEK293T RXRa-UAS-bla, beta-lactamase reporter, 18 h; 530 nm emission.
Test [5] addresses Thyroid hormone receptor beta (Homo sapiens) (UniProt P10828). Description: qHTS assay for small molecule agonists of thyroid hormone receptor beta signaling (AID 588545; calls by dose curve;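 also: 0% = DMSO only and 100% = 10 nM T3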). In a few lines:
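Beta-lactamase reporter activity under TR response element control is measured in HEK 293 cells after 18 hrs compound exposure. Signal is ratiometric CCF4 fluorescence, 460/530 nm.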

A short description of test [6]: qHTS assay for small molecule antagonists of retinoid X receptor alpha signaling (AID 588546; active = well fitted inhibition curve with a large enough effect in the signal ratio, with a control signal flat, not every such curve was filed as active; the % refers to the signal ratio;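 also: cells stimulated with 9-cis-retinoic acid as agonist; % is scaled to controls: 0 for no effect and ±100 for the full control effect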). The following applies: HEK293T RXRa-UAS-bla, beta-lactamase ratio, antagonist mode; measured here: W530 green channel, cytotoxicity proxy. In a few lines: (§1)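 Beta-lactamase reporter inhibition, read as CCF4 fluorescence ratio (ex 405, em 460/530 nm) after 2 h at RT. HEK293T UAS-bla cells, 2500/well, were stimulated with 9-cis-RA at 500 or 100 nM final alongside test compound for 18 h at 37 C.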

Test [7] addresses Retinoic acid receptor RXR-alpha (Homo sapiens) (UniProt P19793). The description is as above. As to conditions: HEK293T RXRa-UAS-bla, beta-lactamase ratio, antagonist mode. In a few lines: as §1
In test [8] the target is Thyroid hormone receptor beta (Homo sapiens) (UniProt P10828). In words: qHTS assay for small molecule antagonists of thyroid hormone receptor beta signaling (AID 588547; active = well fitted inhibition curve with a large enough effect in the signal ratio, with a control signal flat, not every such curve was filed as active; the % refers to the signal ratio;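 also: cells stimulated with 0.4 nM T3 agonist during compound exposure; series mostly up to about 77 µM; % is scaled to controls: 0 for no effect and ±100 for the full control effect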). The following applies: TR-UAS-bla HEK293, beta-lactamase ratio, antagonist mode, 18 h. In outline:
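Inhibition of T3-driven (0.4nM final) beta-lactamase reporter activity was measured over 0.59 nM to 92 uM compound after 18 h at 37 C. The cells were GripTite HEK293 TR-UAS-bla in charcoal/dextran-stripped serum, with CCF4 ratio read-out and IC50 from Hill fits.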

A short description of test [9]: qHTS assay for environmental chemicals that activate the Aryl hydrocarbon Receptor (AhR) signaling pathway (AID 651777). Also: % of control where 0% means no effect; nearly all actives have a fitted effect of over 15% in size. As to conditions: 1A2-DRE human hepatoma cells, luciferase, 24 h; activation: stronger effect = higher value. In a few lines: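 Stable CYP1A2 promoter/DRE-luciferase human hepatoma line treated 24 hr; One-Glo luminescence, 30 min RT.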
A short description of test [10]: qHTS assay for small molecule agonists of the antioxidant response element (ARE) signaling pathway measured by Nrf2-dependant transcriptional activity (AID 720636; active = well fitted curve in the direction sought with a large enough effect in the repeat runs; an effect the other way counts as inactive or inconclusive;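 also: HepG2 cells with an ARE-driven luciferase reporter; % of control where 0% means no effect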). In outline:
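Reporter gene assay, HepG2 ARE-luc: 16 hr compound, 37 C, 5% CO2; read-out luciferase luminescence.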

Test [11] in a line: qHTS assay for small molecule agonists of the antioxidant response element (ARE) signaling pathway measured by Nrf2-dependant transcriptional activity - cell viability counter screen (AID 720653; active = well fitted curve in the direction sought with a large enough effect in the repeat runs; an effect the other way counts as inactive or inconclusive; also: % is scaled to controls: 0 for no effect and ±100 for the full control effect). The following applies: ARE-bla HepG2 viability, CellTiter-Glo ATP luminescence, 16 h; max response: stronger effect = lower value. In outline:
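Cytotoxicity counter screen: intracellular ATP quantified by CellTiter-Glo luminescence in the same ARE-bla HepG2 plates, after 16 h compound exposure and a 2 h beta-lactamase substrate step.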

Test [12] can be described thus: qHTS assay for cell viability of HEK293 cells (AID 743288). Also: % is scaled to controls: 0 for no effect and ±100 for the full control effect; nearly all actives have a fitted effect of over 50% in size. As to conditions: ATP luminescence (CellTiter-Glo), 18 h; max response: stronger effect = lower value. In a few lines:
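HEK293 parental, 2,000 cells/well; ≥5 h pre-incubation 37 C; pintool compound addition; 18 h, 37 C; CellTiter-Glo 30 min RT; luminescence read.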

Test [13] can be described thus: qHTS assay for cell viability of the p53RE-bla HCT-116 cell line (AID 743292). Also: % is scaled to controls: 0 for no effect and ±100 for the full control effect; nearly all actives have a fitted effect of over 55% in size. In outline: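 Readout: CellTiter-Glo luminescence after 30 min RT. Treatment: compounds in DMSO, 16 h, 37 C. Cells: CellSensor p53RE-bla HCT-116, 4,000/well, preincubated 5 h.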
In test [14] the target is Nuclear receptor subfamily 1 group I member 2 (Rattus norvegicus) (UniProt Q9R1A7). In words: qHTS assay for small molecule activators of the rat pregnane X receptor (rPXR) signaling pathway (AID 651751; call rule not given here; also: 0% is about no effect). The following applies: rPXR reporter cells, luciferase (One-Glo), 24 h.
Sequence of Nuclear receptor subfamily 1 group I member 2 (Rattus norvegicus) (Q9R1A7 whole entry, looked up): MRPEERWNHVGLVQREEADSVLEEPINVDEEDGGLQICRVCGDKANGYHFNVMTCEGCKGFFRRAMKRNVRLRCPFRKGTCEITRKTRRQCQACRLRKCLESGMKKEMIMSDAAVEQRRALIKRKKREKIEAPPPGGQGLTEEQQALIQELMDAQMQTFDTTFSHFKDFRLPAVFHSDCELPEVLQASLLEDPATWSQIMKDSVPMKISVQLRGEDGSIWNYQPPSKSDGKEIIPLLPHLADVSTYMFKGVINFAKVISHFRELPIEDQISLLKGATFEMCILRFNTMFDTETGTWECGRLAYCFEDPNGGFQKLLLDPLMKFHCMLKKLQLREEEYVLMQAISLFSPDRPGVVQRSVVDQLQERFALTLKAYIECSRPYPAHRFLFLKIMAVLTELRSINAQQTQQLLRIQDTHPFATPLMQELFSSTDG
Test [15] can be described thus: qHTS assay for small molecule activators of the human pregnane X receptor (PXR) signaling pathway (AID 720659; call rule not given here; also: 0% is about no effect).
The nature of test [16]: qHTS assay for small molecule antagonists of peroxisome proliferator-activated receptor delta signaling (AID 588535; active = well fitted inhibition curve with a large enough effect in the signal ratio, with a control signal flat, not every such curve was filed as active; the % refers to the signal ratio;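 as to max response: cells co-treated with a PPAR-delta agonist as stimulator during compound exposure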). As to conditions: HEK293T PPARd-UAS-bla, beta-lactamase FRET ratio, 18 h; 460 nm channel. In a few lines: (§2)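 HEK293T PPAR-delta-UAS-bla cells, 4000/well, 2% charcoal/dextran FBS; 5 h 37 C; cpd titration; 18 h 37 C; CCF4 2 h RT; FI 460/530 nm; Hill fit → IC50, efficacy.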

In test [17] the target is Peroxisome proliferator-activated receptor delta (Homo sapiens) (UniProt Q03181). The description is as above. In outline:
as §2

Test [18] has as its target Peroxisome proliferator-activated receptor gamma (Homo sapiens) (UniProt P37231). Description: qHTS assay for small molecule agonists of peroxisome proliferator-activated receptor gamma signaling (AID 588536; active = well fitted curve in the direction sought with a large enough effect in the signal ratio, with a control signal flat, not every such curve was filed as active; the % refers to the signal ratio;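 also: 0% = DMSO basal wells and 100% = rosiglitazone at 2 µM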). In a few lines: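 Ratiometric blue/green fluorescence (405 nm excitation; 460 and 530 nm emission) from CCF4-loaded HEK293 reporter cells serves as signal. Exposure to test compounds lasts 16 h at 37 C in medium containing 1% charcoal/dextran-treated serum.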

A short description of test [19]: qHTS assay for small molecule activators of the p53 signaling pathway (AID 651743; active = well fitted activation curve with a large enough effect in the signal ratio, not every such curve was filed as active; the % refers to the signal ratio; also: series mostly up to about 92 µM; % of control where 0% means no effect). The following applies: HCT-116 p53RE-bla, beta-lactamase FRET ratio, 16 h; activation: stronger effect = higher value. In a few lines:
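Read-out is fluorescence intensity from the LiveBLAzer B/G FRET substrate, added for 2 hours at room temperature after HCT-116 p53RE-bla cells had been incubated with compounds for 16 hours at 37 C.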

Test [20] has as its target Peroxisome proliferator-activated receptor alpha (Homo sapiens) (UniProt Q07869). Description: qHTS assay for small molecule agonists of the peroxisome proliferator-activated receptor alpha (PPARalpha) signaling pathway (AID 651778). Also: % of control where 0% means no effect. The following applies: PathHunter PPARalpha complementation, chemiluminescence, 6 h; max response: stronger effect = higher value. In a few lines:
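Chemiluminescence from complemented enzyme reported PPARalpha activation in cells after 6 hr of compound treatment at 37 C. The detection reagent was incubated for 60 min at room temperature, and compounds were scored as agonists.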

Sequence of Retinoic acid receptor RXR-alpha (Homo sapiens) (P19793 whole entry, looked up): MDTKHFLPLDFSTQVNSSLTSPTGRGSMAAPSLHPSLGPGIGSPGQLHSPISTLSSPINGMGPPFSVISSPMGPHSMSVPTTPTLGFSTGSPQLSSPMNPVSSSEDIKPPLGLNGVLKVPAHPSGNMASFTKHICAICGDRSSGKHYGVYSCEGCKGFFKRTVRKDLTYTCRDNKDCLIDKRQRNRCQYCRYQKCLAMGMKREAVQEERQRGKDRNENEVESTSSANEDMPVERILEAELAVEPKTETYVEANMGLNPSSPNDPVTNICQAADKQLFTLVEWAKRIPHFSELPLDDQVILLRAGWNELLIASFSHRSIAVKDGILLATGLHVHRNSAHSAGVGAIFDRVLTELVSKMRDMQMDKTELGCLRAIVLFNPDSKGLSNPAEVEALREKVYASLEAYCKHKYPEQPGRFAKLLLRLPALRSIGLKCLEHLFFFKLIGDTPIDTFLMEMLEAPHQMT
Sequence of Peroxisome proliferator-activated receptor gamma (Homo sapiens) (P37231 whole entry, looked up): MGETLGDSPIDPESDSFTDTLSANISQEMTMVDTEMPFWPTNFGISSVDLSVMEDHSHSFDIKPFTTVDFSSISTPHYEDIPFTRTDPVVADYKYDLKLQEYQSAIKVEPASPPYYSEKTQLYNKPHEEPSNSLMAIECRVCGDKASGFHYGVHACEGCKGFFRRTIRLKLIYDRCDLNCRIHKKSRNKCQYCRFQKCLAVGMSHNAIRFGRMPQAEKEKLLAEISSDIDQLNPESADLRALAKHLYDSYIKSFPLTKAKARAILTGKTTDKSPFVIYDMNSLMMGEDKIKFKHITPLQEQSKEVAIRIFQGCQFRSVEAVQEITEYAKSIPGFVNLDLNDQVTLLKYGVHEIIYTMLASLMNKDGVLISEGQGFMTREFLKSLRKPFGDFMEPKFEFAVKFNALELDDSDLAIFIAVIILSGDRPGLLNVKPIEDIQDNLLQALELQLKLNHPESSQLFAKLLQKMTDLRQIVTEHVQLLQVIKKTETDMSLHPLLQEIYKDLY
Sequence of Peroxisome proliferator-activated receptor alpha (Homo sapiens) (Q07869 whole entry, looked up): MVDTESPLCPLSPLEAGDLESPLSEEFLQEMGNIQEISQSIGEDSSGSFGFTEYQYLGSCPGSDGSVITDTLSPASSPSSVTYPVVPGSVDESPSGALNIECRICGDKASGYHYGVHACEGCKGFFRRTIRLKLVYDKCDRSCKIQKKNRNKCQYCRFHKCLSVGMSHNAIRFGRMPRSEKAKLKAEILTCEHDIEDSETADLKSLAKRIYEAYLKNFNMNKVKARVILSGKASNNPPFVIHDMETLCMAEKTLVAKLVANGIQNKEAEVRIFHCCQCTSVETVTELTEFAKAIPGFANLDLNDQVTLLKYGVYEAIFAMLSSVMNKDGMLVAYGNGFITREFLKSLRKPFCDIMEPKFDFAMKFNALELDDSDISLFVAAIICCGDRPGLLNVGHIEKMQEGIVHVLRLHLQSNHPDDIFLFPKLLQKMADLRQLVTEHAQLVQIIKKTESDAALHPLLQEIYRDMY
Sequence of Thyroid hormone receptor beta (Homo sapiens) (P10828 whole entry, looked up): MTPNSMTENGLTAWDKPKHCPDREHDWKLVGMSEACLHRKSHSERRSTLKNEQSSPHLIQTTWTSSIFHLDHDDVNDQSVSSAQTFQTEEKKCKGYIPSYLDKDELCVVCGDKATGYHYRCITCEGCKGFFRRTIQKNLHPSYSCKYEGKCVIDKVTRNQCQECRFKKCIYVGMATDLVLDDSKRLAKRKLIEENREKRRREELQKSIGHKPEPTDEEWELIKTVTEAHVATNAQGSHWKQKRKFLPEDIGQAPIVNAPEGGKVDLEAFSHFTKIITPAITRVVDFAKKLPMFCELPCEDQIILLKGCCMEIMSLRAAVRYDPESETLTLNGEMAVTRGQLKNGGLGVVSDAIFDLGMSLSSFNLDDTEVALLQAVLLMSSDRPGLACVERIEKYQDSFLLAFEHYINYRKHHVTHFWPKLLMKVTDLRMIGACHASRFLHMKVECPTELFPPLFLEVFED
Sequence of Peroxisome proliferator-activated receptor delta (Homo sapiens) (Q03181 whole entry, looked up): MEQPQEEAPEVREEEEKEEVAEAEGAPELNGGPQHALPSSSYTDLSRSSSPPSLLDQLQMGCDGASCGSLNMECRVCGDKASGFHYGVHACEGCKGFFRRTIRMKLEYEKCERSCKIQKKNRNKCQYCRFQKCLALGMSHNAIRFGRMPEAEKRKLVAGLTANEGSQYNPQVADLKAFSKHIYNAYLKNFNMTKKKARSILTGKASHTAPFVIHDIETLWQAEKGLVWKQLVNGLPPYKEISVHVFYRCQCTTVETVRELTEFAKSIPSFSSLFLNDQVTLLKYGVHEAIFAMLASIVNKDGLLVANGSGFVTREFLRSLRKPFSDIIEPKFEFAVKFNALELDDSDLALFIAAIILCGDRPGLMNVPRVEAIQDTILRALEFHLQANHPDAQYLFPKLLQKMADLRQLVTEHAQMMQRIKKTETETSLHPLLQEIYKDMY

As to `CCCCCCCCCCCC(=O)N(C)CC(=O)O`, the Potency result in test [1], in test [2], in test [5], in test [10] and in test [13] was “inactive” in each case. For the same compound, the activation in test [3] is -0.898% (inactive); in [9] it was 0.0412% (inactive). Besides, the max response in [4] is 21.8%; in [6], 7.91%; in test [7], 6.82% (inactive); in test [11] it was 19.7% (inactive); in test [12] it was -6.6% (inactive); in [14], -2.95% (inactive). Further, the activity change % (negative = inhibition) in test [8] is 5.42% (inactive). The result in test [15] was inactive.

Consider `CC(C)(C)c1n[nH]c(=O)n(N)c1=O`, for which the Potency result in [1], in test [17], in test [5], in [10] and in test [13] was “inactive” each time. Moreover, the results for the activation in [3], in test [19] and in [9] were 14.6% (inactive), 1.96% (inactive) and -0.927% (inactive), respectively. Besides, the max response was -9.84% in test [16]; -20% in test [4]; -5.34% in [6]; -3.59% (inactive) in [7]; 0.89% (inactive) in test [20]; -8.89% (inactive) in [11]. Also, the max response is -15.1% (inactive) in test [12] and 8.96% (inactive) in [14]. The call in test [18] and in test [15] was inactive. Also, the activity change % (negative = inhibition) in test [8] was 0.427% (inactive).

As for `CC(C)CCCCCOC(=O)CS`, the Potency entry in [1], in test [2], in test [10] and in [13] was “inactive” in each case. The results for the activation in test [3] and in test [9] were 5.28% (inactive) and -0.874% (inactive), respectively. The compound was classed as inactive in test [18] and in test [15]. Moreover, the max response was -0.354% in test [4]; -2.29% in test [6]; -5.77% (inactive) in test [7]; 0.461% (inactive) in test [20]; -0.966% (inactive) in [11]; -8.32% (inactive) in test [12]. In addition, the max response in [14] was -1.37% (inactive). Moreover, the activity change % (negative = inhibition) in test [8] was -8.58% (inactive).

Take `CSC(=O)c1cccc2nnsc12`: the Potency result in test [1], in test [17], in [5] and in test [10] was “inactive” throughout. The activation in [3] is -11.5% (inactive); in test [19], 1.69% (inactive); in [9] it was 0.806% (inactive). For the same compound, the max response in test [16] was 21.6%; in test [4] it was -10.1%; in test [6] it was -10.7%; in [7] it was 12.7% (inactive); in test [20] it was -3.32% (inactive); in test [11], 15.6% (inactive). The max response in test [12] was 3.92% (inactive). Besides, the call in [18] and in test [15] was inactive.

For `CCOC(=O)CCCCCCCCC(=O)OCC`, the Potency result in test [1], in test [2], in test [10] and in [13] was “inactive” throughout. Moreover, the compound was called inactive in test [18] and in test [15]. In addition, the max response in test [4] was 3.8%; in [6], -7.52%; in test [20] it was -3.28% (inactive); in test [11] it was -13.4% (inactive); in test [12], -4.17% (inactive); in test [14], 2.58% (inactive). The activation in [19] is -5.93% (inactive); in test [9], 0.108% (inactive).

Take `COc1ccc(OC)c(OC)c1`: the Potency result in test [1], in [5] and in test [10] was “inactive” throughout. The activation in [3] was 0.211% (inactive); in test [19], -1.46% (inactive); in [9] it was 0.552% (inactive). The call in [18] and in test [15] was inactive. Further, the max response was -0.39% in test [4]; -10% in test [6]; 0.14% (inactive) in test [20]; 7.1% (inactive) in test [11]; -1.79% (inactive) in test [12]; 3.06% (inactive) in [14]. Also, in test [8], the activity change % (negative = inhibition) was 7.13% (inactive).
